The values that follow come from ChEMBL document CHEMBL3988442, “University of Dundee, Small-Polar-MMV Screening Library” (2021).

Structures are written as SMILES. Out of some 48,000 compounds screened, about 13,000 (27%) showed an effect of 50% or more. The list shows a part of the results.

The subject of the test is Wolbachia pipientis. Put plainly: Anti-Wolbachia Cell-Based Screen. Type of test: functional. Further details: scale not given: in the data most compounds retested in dose-response had high values. The note with it: 5 µM.
Take `CCc1nc(CC(=O)N2CCn3c(nnc3C(C)C)C2)cs1`: the “Percent Effect” value is 3.887%. As to `Cc1cc(NCCc2c(C)n[nH]c2C)nc(-c2cccnc2)n1`, the “Percent Effect” value was 90.29%.

Consider `COc1c(C2CCCN2C(=O)c2cc(Cl)c[nH]2)c(C)nn1C` (centres undefined), for which the “Percent Effect” value was 7.72%. Regarding `CS(=O)(=O)NCC(=O)N[C@H]1CN(c2cnccn2)C[C@@H]1C1CC1`, the “Percent Effect” value is reported as 0.2443%.

With `CN1Cc2ccccc2N(CC(O)C(F)(F)F)CCC1=O` (centres undefined), the “Percent Effect” value is 95.04%. The same measure for `Cc1cccc(C(=O)N2CCn3cnc(COCC4CC4)c3C2)n1`: -8.525%; for `CN(CC(F)F)C(=O)c1cn(-c2ccc(Br)cc2)cn1`: 1.903%; for `CNC(=O)NC(=O)C(NCc1cccs1)c1ccccc1` (centres undefined): -60.87%.

With `CN(CC(=O)Nc1ccncc1)CC1CCCN1c1cccnn1` (centres undefined), the “Percent Effect” value amounted to 2.636%.

In the case of `Cc1cccc(C)c1NC(=O)c1cccc(CN2CCCC2C)c1` (centres undefined), the “Percent Effect” value is 11.58%. Consider `c1ccc(Cn2cccn2)c(CN2CCC3(CCCNC3)C2)c1` (centres undefined), for which the “Percent Effect” value is reported as -20.95%. The same measure for `CN(CC1CN(Cc2cn3ccsc3n2)CCO1)c1cccnn1` (centres undefined): 13.06%; for `Cn1cc(CN2C[C@@H]3CCCO[C@@H]3[C@H](NC(=O)CC3CC3)C2)cn1.O=C(O)C(F)(F)F`: -5.365%; for `CC(C)NC(=O)C(c1ccccc1)N1CCn2c(nnc2C2CC2)C1` (centres undefined): 0.9151%. For the molecule `Cn1nc(Cn2ccnc2)c2c1CN(c1nccs1)C2.O=C(O)C(F)(F)F.O=C(O)C(F)(F)F`, the “Percent Effect” value is given as 4.707%. Take `CC(Cn1cccn1)NC(=O)N(C)Cc1ccc(Cl)s1` (centres undefined): the “Percent Effect” value is on record as -9.644%. In the case of `Cc1ncsc1CN1CC[C@H]2OCC[C@@]2(C(=O)N(C)C)C1` it was 3.882%; in that of `CN(C)c1cccc(C2CCCN2CCCN2CCOC2=O)c1` (centres undefined), -17.44%. The same measure for `O=C(NCC1CCOCC1)[C@H]1C[C@@H]2CCN(Cc3ccncc3)C[C@@H]2O1.O=C(O)C(F)(F)F.O=C(O)C(F)(F)F`: 7.253%; for `Cn1ncc2c(=O)[nH]c(CN3CCCC3c3cccs3)nc21` (centres undefined): -2.053%; for `CN(C)C1Cc2ccccc2N(S(=O)(=O)c2ccccc2C#N)C1` (centres undefined): -15.96%. Turning to `O=C(O)C(F)(F)F.O=C(c1ccc(F)cc1)N1CC[C@H]2[C@H]1CCN2CC1CCOCC1`, the “Percent Effect” value is on record as -29.44%. The same measure for `Fc1ccc(CN2CCC3(CC2)CC(c2cccnc2)CO3)cc1.O=C(O)C(F)(F)F.O=C(O)C(F)(F)F` (centres undefined): 97.05%. For the molecule `CCC(NCc1ccccc1)c1ccccc1OCC(=O)NC` (centres undefined), the “Percent Effect” value was -0.2413%. The same measure for `O=c1n(CCNCc2ccc(-c3ccccc3)cc2)nc2ccccn12`: 92.23%; for `CCN(CC)C(=O)C1CCCN1C(=O)c1cccc(-n2cnnn2)c1` (centres undefined): 98.96%; for `c1ccc(-c2ncc3c(n2)C2(CCN(c4ncccn4)C2)COC3)cc1` (centres undefined): -0.2326%. As for `COCCNC(=O)Cn1c(-c2cccc(Cl)c2)nc(C)c(CCO)c1=O`, the “Percent Effect” value came to 141.8%. Take `Cc1ccc(CCCC(=O)N2CCC(=O)Nc3cccnc32)s1`: the “Percent Effect” value was 9.523%.

As for `CC(C)c1nccn1-c1cccc(C2CCCN2S(=O)(=O)N(C)C)n1` (centres undefined), the “Percent Effect” value is -5.176%. In the case of `NCC1Cc2cc(Oc3cc(F)c(CN4CCCC4)c(F)c3)ccc2O1` (centres undefined) it was -5.798%; in that of `Cc1cc(N(C)Cc2ncc[nH]2)nc(-c2cccnc2)n1`, -8.057%; in that of `Cn1ccc(C2CCCCN2C(=O)c2cccc(-n3cccn3)c2)n1` (centres undefined), -0.8494%.

Take `CC(C)N1CCC(c2ccnc3c(C(=O)N4CCOCC4)ncn23)CC1`: the “Percent Effect” value is -16.45%. For the molecule `Fc1cccc(-c2nnn3c2COC(CNCc2ccsc2)C3)c1.O=C(O)C(F)(F)F` (centres undefined), the “Percent Effect” value came to -5.927%. The same measure for `Cc1ccccc1CN1CCOC(c2nccc(CN(C)C)n2)C1` (centres undefined): 127.2%; for `Fc1ccc(CN2CCC(c3n[nH]c4nccnc34)CC2)cc1F`: -10.9%. In the case of `O=C(NCc1cc[nH]n1)N(CCCO)C1CCc2ccccc21` (centres undefined), the “Percent Effect” value was 9.826%. In the case of `CN(C)C(=O)C1CCC2(CCN(C(=O)Nc3cccc(F)c3)CC2)O1` (centres undefined) it was 98.46%; in that of `NC(=O)C1(CCCc2ccccn2)CCCN(CCO)C1` (centres undefined), 112.7%. Consider `CC(C)=CCN1CCN(S(=O)(=O)c2cn(C)cn2)[C@H]2CS(=O)(=O)C[C@H]21`, for which the “Percent Effect” value is -6.169%. Regarding `COCCN1CCN(CCCc2nnnn2-c2ccccc2)CC1`, the “Percent Effect” value was -6.154%. In the case of `COc1ccccc1CNC(C)c1cnc2cc(C)nn2c1C` (centres undefined) it was -25.88%; in that of `CNc1cncc(C2CCCN2Cc2ccccn2)n1` (centres undefined), -6.614%. Turning to `CCOCCCNc1nc(O)cc(C2CC(=O)N(C)C2)n1` (centres undefined), the “Percent Effect” value is -9.932%. The same measure for `CCC(O)CN1CCN(C(=O)c2cccc3[nH]ncc23)CC1` (centres undefined): 10.02%; for `CN(CCNC(=O)N1CCN(Cc2ccon2)CC1)c1ccccc1`: -8.314%. Consider `Cc1ccc(Oc2ncccc2CNC2CCOCC2)cn1`, for which the “Percent Effect” value stood at -4.901%. The same measure for `Cc1ccnn1CCC(=O)N1CCN(C2CCc3ccccc3C2)CC1` (centres undefined): -3.022%. The same measure for `CCc1nccn1C1CCCN(C(=O)c2csc(C3CC3)n2)C1` (centres undefined): 96.06%; for `CCC1(c2ccc(NS(=O)(=O)c3cccs3)cc2)CCC(=O)NC1=O` (centres undefined): 2.702%; for `CC(C)n1ccc(-c2cc(C(=O)NC3CC3)c3ccccn23)n1`: -8.678%. For `Cc1noc(C)c1CN(C)C(=O)NCCOc1ccc(F)cc1F`, the “Percent Effect” value was -11.52%.

Take `Oc1nc(N2CCCC2)nc2c1CCN(Cc1cccnc1)CC2`: the “Percent Effect” value was 121.5%. The same measure for `O=C(O)C(F)(F)F.O=C(O)C(F)(F)F.c1cc2c(cc1CN1CC[C@H]3[C@H]1CCN3CC1CC1)OCO2`: -18.3%; for `COc1ccccc1N1CCCC(NC(=O)Nc2cccnc2)C1` (centres undefined): -7.582%. Take `O=C(c1ncoc1-c1ccco1)N1CCCN(c2ncccn2)CC1`: the “Percent Effect” value was -13.17%. Consider `CN(C)[C@@H]1CN(Cc2ccco2)C[C@@H]2CCCO[C@@H]21.O=C(O)C(F)(F)F.O=C(O)C(F)(F)F`, for which the “Percent Effect” value is 5.089%. The same measure for `O=C(Nc1cccc2c1CCCC2)C1CCCN1c1nccs1` (centres undefined): 15.72%; for `O=C(NCCN1CCOCC1)c1cc2c(s1)CCN2Cc1cccnc1`: -4.667%; for `O=c1[nH]c(N2CCN(C3CC3)CC2)nc2c1cnn2-c1ccccc1`: 4.194%. In the case of `CC(C)c1cc(CSCCC(=O)O)no1` it was 33.59%; in that of `CN(C)CCCn1ccnc1C1CCN(C(=O)Cc2cccnc2)CC1`, -18.68%. As for `COc1ccc(C)cc1NC(=O)Cn1nc(C)c(C#N)c1N`, the “Percent Effect” value came out at -0.6679%. In the case of `COc1cccn(Cc2nnc(-c3cccc(F)c3)o2)c1=O` it was -11.98%. Consider `Cc1cc(C)n(NC(=O)c2ccccc2C)c(=O)c1`, for which the “Percent Effect” value is given as 92.68%. Regarding `Cc1ncc(S(C)(=O)=O)c(C2CCCNC2)n1` (centres undefined), the “Percent Effect” value is on record as 6.84%. In the case of `CCN1CC(C(=O)NCc2noc(Cc3ccccc3)n2)CCC1=O` (centres undefined) it was -8.005%; in that of `O=C(C1CCCN1S(=O)(=O)C1CCCC1)N1CCSCC1` (centres undefined), -23.1%.

For `CC(=O)NCC(=O)N1Cc2cc(C#N)ccc2C1c1cnco1` (centres undefined), the “Percent Effect” value is -4.617%. Consider `CCCc1n[nH]c(C2CN(CCc3cccs3)CCO2)n1` (centres undefined), for which the “Percent Effect” value worked out at 119.2%. In the case of `CC(C)(C)C(=O)NCCn1ccc(-c2ccccn2)n1` it was 67.15%; in that of `Cc1cccc(CN2CCC3(CCCN(Cc4cnn(C)c4)C3)C2=O)n1` (centres undefined), 94.18%; in that of `COc1ccc(Cl)cc1C(=O)NCC1CCN(C(=O)c2ccoc2)CC1`, -13.86%. Turning to `C[S+]([O-])c1ccc(NC(=O)Cc2cccnc2)cc1F` (centres undefined), the “Percent Effect” value is reported as 6.367%. In the case of `C[C@@H](NC(=O)c1ccc(Cl)cc1)c1onc(-c2cccnc2)c1C(=O)O.Cl` it was -10.74%; in that of `CCc1nc(CC(=O)N2CCC(C(=O)N(CC)CC)CC2)cs1`, 9.803%; in that of `CC(=O)NC1CCN(c2nc(N)nc3c2CCCC3)C1` (centres undefined), 13.41%. The same measure for `Cc1nc(COC[C@@H]2CCC[C@@]23CNCCO3)cs1.Cl.Cl`: -7.746%; for `CS(=O)(=O)Cc1cccc(C(=O)N2CCCC(n3cccn3)C2)c1` (centres undefined): 7.401%; for `CCNc1ncc(CN2C[C@@H](C(=O)O)[C@H](C3CC3)C2)cn1`: -13.99%.

As to `O=C(c1ccc2[nH]ccc2c1)N1CCn2cnc(COCC3CC3)c2C1`, the “Percent Effect” value is -3.31%.

Turning to `COc1ccccc1OCc1cc(C(=O)N2CCN(C(C)=O)CC2)n[nH]1`, the “Percent Effect” value is given as -25.23%. In the case of `Cc1ccc(CN(C)Cc2nc3c(cnn3C)c(=O)[nH]2)o1` it was 10.6%; in that of `Cn1ncnc1CNc1ccc2c(c1)N(C(=O)OC(C)(C)C)CCC2`, 21.04%. `Nc1nc(C2CCN(C(=O)c3cnccn3)CC2)cs1`: the “Percent Effect” value is 113.4%. The same measure for `CN(CCC(=O)N1CCCC(Cc2cccnc2)C1)Cc1cccnc1` (centres undefined): 128.2%.

For `Cn1nccc1CNC(=O)CCn1nc(C(F)(F)F)cc1C1CC1`, the “Percent Effect” value stood at 108.8%. In the case of `Cc1ccc(-n2ncc(C(=O)NC3CCCCC3)c2N)cc1` it was 3.957%; in that of `CC(=O)NCc1ccc(C(=O)N2CCCc3c(F)ccc(C)c32)o1`, -10.88%; in that of `Cn1cnnc1-c1cncc(NCc2cccc3c2OC(C)(C)C3)c1`, -16.61%. Regarding `COc1ccc(NC(=O)C(c2ccc(OC)cc2)N2CCOCC2)cc1` (centres undefined), the “Percent Effect” value was determined as 109.2%. Consider `CCCn1cc(Cl)c(C(=O)N2C[C@@H](O)[C@H](NC(C)=O)C2)n1`, for which the “Percent Effect” value was determined as 135.9%.

Take `Cc1nnc([C@@H]2CC[C@@H]3[C@@H](CCN3S(C)(=O)=O)O2)o1`: the “Percent Effect” value was determined as 4.456%. In the case of `CO[C@@H]1CN(c2ccccc2)S(=O)(=O)[C@@]12CCN(Cc1ccccc1)C2` it was 116.8%. The same measure for `CC(=O)N(Cc1noc(C)n1)C1CCN(Cc2ncc(C(C)C)o2)C1` (centres undefined): 142.1%; for `O=C(C1CC1)N1CCC(c2nc(O)c3c(n2)CN(C2CCCC2)CC3)C1` (centres undefined): 78.69%; for `CC(C(N)=O)n1nc(-c2cccs2)cc(N)c1=O` (centres undefined): 54.84%. Take `COc1ccccc1CC(=O)NS(=O)(=O)c1ccc(NC(C)=O)cc1`: the “Percent Effect” value worked out at 120.5%. Consider `O=C(CCc1nccs1)N1CCC(N2CCNC2=O)CC1`, for which the “Percent Effect” value stood at -13.84%. The same measure for `c1ccc2c(c1)CC(Cc1cc(N3CCCC3)cnn1)CCO2` (centres undefined): -11.32%.

With `CCOc1cc([C@H]2N[C@@H](c3nc(C)cs3)Cc3ccsc32)ccc1OC`, the “Percent Effect” value is 131.4%. As to `Cc1ccoc1C(=O)N1CC[C@H]2[C@@H]1CCC(=O)N2c1cccnc1.O=C(O)C(F)(F)F`, the “Percent Effect” value stood at -7.796%. `Cc1nc(COc2ccc(S(=O)(=O)N(C)C)cc2)sc1C`: the “Percent Effect” value was 104.7%.
